Results: PubChem BioAssay
Calls of active or inactive are those of the source.

What was measured:
[1] = molecular target: Albumin (Bos taurus) (UniProt P02769); test: bovine serum albumin binders on microarray, profiling panel, artefact control for SMM control protein annotation, biochemical, small-molecule microarray, Alexa647 label, 635/667 nm fluorescence (AID 1118); conditions: BSA-A647 binding, fluorescence 635 nm, higher = more signal;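 note: score merges 667 nm emission intensity and signal-to-noise per printed compound spot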
[2] = small-molecule microarray binders of probe aXIP, primary screen, biochemical, NeuroSMM set, 635/667 nm fluorescence (AID 1119); conditions: higher = more signal, called active from +8 up or from −8 down;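 note: probe is the protein aXip251-270 applied at 1 µg/mL to compound-printed slides; binding of probe to printed compounds measured as 667 nm fluorescence plus signal to noise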
[3] = small-molecule binders of probe aNOTCH3, primary screen, biochemical, small-molecule microarray, 635/667 nm fluorescence (AID 1120); conditions: higher = more signal;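 note: probe is a biotin-tagged antibody raised against NOTCH3 rather than NOTCH3 protein; score merges spot fluorescence near 667 nm with spot signal to noise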
[4] = small-molecule binders of probe aNOTCH2, primary screen, biochemical, small-molecule microarray, 635/667 nm fluorescence (AID 1121); conditions: higher = more signal;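 note: score merges feature fluorescence read at 667 nm with its signal to noise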
[5] = molecular target: Carbonic anhydrase 2 (Homo sapiens) (UniProt P00918); test: CAII small-molecule binders, profiling panel, biochemical, small-molecule microarray, Alexa647-labelled CAII (AID 1122); conditions: CAII-A647 binding fluorescence, higher = more signal
[6] = COS7 lysate on small-molecule microarray, probe aHis, 635 nm (AID 1123); conditions: COS7 cell lysate, fluorescence, higher = more signal;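 note: z-score combines 667nm fluorescence intensity with signal-to-noise per printed compound spot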
[7] = compound binding in COS7 lysate, probe aLAP1, primary screen, cell lysate, small-molecule microarray (AID 1124); conditions: probe aLAP1, fluorescence, higher = more signal;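 note: lysate comes from COS7 cells expressing LAP1 and is applied at 0.3 µg/mL; score merges spot fluorescence near 667 nm with signal-to-noise over triplicate slides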
[8] = tested on: Sam68 (KHDRBS1); test: Sam68 small-molecule binders, primary screen, biochemical, small-molecule microarray, 635 nm fluorescence (AID 1125); conditions: small-molecule microarray binding, higher = more signal;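 note: score merges 667 nm channel intensity with signal to noise over triplicate slides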
[9] = tested on: Chordin-like protein 2 (CHRDL2); test: CHRDL2 small-molecule binders, primary screen, biochemical, small-molecule microarray, 635 nm fluorescence (AID 1126); conditions: small-molecule microarray binding, fluorescence 635 nm; higher = more signal;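 note: printed compound slides probed with Chrdl2 protein at 4 µg/mL for 1 h at 4 C; score merges 667 nm emission intensity with signal to noise over three replicate slides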
[10] = molecular target: Concanavalin-A (Canavalia ensiformis) (UniProt P02866); test: ConA small-molecule binders, primary screen, artefact control for SMM control protein annotation, biochemical, small-molecule microarray, Alexa647 label, 635 nm (AID 1127); conditions: ConA-A647 binding fluorescence, higher = more signal;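 note: z combines 667 nm emission intensity with signal-to-noise across three replicate slides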
Concanavalin-A (Canavalia ensiformis), sequence (P02866 whole entry, looked up): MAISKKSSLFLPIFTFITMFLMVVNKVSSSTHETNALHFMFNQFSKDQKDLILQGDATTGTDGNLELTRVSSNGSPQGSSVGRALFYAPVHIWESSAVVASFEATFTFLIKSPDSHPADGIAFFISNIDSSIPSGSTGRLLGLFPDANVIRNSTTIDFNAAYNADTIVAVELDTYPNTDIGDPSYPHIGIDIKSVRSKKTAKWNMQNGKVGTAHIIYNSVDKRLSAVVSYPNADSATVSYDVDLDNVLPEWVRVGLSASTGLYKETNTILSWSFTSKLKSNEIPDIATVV

Albumin (Bos taurus), sequence (P02769 whole entry, looked up): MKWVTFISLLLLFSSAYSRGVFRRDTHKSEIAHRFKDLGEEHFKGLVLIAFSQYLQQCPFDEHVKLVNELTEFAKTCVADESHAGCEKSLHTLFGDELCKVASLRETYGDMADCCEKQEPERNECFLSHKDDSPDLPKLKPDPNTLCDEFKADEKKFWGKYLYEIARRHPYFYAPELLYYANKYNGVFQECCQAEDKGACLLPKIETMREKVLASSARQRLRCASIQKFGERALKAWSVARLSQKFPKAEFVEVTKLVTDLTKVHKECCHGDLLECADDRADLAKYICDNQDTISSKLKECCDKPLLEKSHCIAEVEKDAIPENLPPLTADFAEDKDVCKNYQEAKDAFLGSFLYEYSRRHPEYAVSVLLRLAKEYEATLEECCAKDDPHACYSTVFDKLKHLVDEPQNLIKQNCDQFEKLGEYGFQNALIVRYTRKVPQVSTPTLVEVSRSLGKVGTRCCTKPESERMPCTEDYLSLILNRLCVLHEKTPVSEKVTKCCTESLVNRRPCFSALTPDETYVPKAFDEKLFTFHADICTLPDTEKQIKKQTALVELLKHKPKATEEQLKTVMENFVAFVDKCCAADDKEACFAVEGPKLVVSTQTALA

Row | Structure (SMILES) | composite z-score [1] | composite Z-score [2] | composite z-score [3] | composite z-score [4] | composite z-score [5] | composite z-score [6] | composite z-score [7] | composite z-score [8] | composite z-score [9] | composite z-score [10]
1 | COc1ccc(C(=O)Nc2ccc(CN3C(=O)[C@]4(O[C@H](CCO)[C@@H]([Si](C)(C)c5ccc(OC)cc5)[C@@H]4C)c4ccccc43)cc2)cc1 | 0.357 | 0.377 (inactive) | 0.149 | -0.0891 | 0.283 | 0.417 | -0.337 | 1.22 | 0.531 | 1.09
2 | O=C1O[C@@H](c2ccccc2)[C@@H](c2ccccc2)N2[C@@H](c3ccccc3OCCO)[C@]3(C(=O)Nc4ccccc43)[C@@H](C(=O)Nc3nc4ccccc4s3)[C@H]12 | 0.827 | 0.703 (inactive) | 1.38 | -0.181 | 0.619 | 2.89 | 0.485 | 1.25 | -0.111 | 1.16
3 | O=C1C[C@]2(c3ccc([N+](=O)[O-])cc3)C(=O)N(CC(F)(F)F)c3cc(CO)ccc3[C@H]2N1C1CCCCC1 | -0.749 | -0.0774 (inactive) | -0.125 | -0.112 | -0.634 | 0.0971 | 0.206 | -0.686 | -1.26 | -0.546
4 | COCCOC(=O)N1C(=O)[C@@]2(c3cc(C#Cc4ccc(OC)cc4)ccc31)[C@H](c1ccccc1OCCO)N1[C@H](c3ccccc3)[C@H](c3ccccc3)OC(=O)[C@H]1[C@@H]2C(=O)NC[C@H](O)c1ccccc1 | -0.0206 | -0.112 (inactive) | 0.156 | -0.115 | 0.528 | 1.6 | 0.618 | 1.29 | 0.711 | 0.999
5 | CCOC(=O)C[C@H]1[C@H](OC(=O)c2cc3ccccc3oc2=O)[C@@H](NC(=O)c2ccccc2)c2cc(OCCCO)ccc2N1C(=O)c1ccc2ccccc2n1 | -0.117 | 0.315 (inactive) | 0.0496 | 0.655 | 0.515 | 0.922 | 0.0418 | 0.845 | 0.651 | 0.821
6 | C[C@@]1([C@@H](NC(=O)c2ccc(-c3ccccc3)cc2)c2ccc(Cl)cc2)C[C@H]1C1CCCCC1 | 0.688 | -0.286 (inactive) | 0.305 | -0.0527 | 0.302 | 2.21 | 0.0789 | 1.29 | -0.564 | 1.01
7 | O=C(N1CCCCC1)[C@]1(Cc2ccccc2)N=C(c2ccc(OCCCO)cc2)O[C@@H]1c1ccccc1 | 0.441 | -0.425 (inactive) | 0.096 | -0.0561 | 0.225 | 1.24 | 0.968 | 1.18 | -0.862 | 1.06
8 | O=C(CS)NCCCCCCNC(=O)[C@@H]1C[C@@H]2C(=O)N[C@@H](Cc3ccccc3)C(=O)N2[C@@H]1c1cccc(OCCO)c1 | -0.623 | 0.439 (inactive) | 0.169 | -0.0248 | 0.567 | 2.28 | -0.488 | 1.29 | 0.892 | 1.15
9 | CCOC(=O)C[C@H]1[C@H](OC(=O)c2ccccc2-c2ccccc2)[C@@H](NC(=O)CC(C)C)c2cc(OCCCO)ccc2N1C(=O)Cc1ccc(OC)cc1 | 0.401 | 0.692 (inactive) | 0.0708 | -0.118 | -0.132 | 0.761 | -0.201 | 0.488 | 0.246 | 0.482
10 | O=C(NCCN1CCOCC1)C1N=C(c2ccc(OCCCO)cc2)N(c2ccccc2)O1 (stereo not given) | 0.439 | 0.267 (inactive) | 0.0261 | 0.119 | 0.835 | 2.79 | 0.908 | 1.3 | 1.41 | 0.691
11 | COC(=O)[C@@]1(Cc2ccccc2)N=C(c2ccc(OCCCO)cc2)O[C@H]1c1ccccc1 | 0.103 | 0.216 (inactive) | -0.17 | -0.0179 | 0.624 | 2.76 | 1.07 | -0.0634 | 0.0607 | 0.889
12 | COCCOC(=O)N1C(=O)[C@@]2(c3cc(C#CCC(C(=O)OC)C(=O)OC)ccc31)[C@H](c1ccccc1OCCO)N1[C@H](c3ccccc3)[C@H](c3ccccc3)OC(=O)[C@H]1[C@@H]2C(=O)N1CCN(c2ncccn2)CC1 | 0.846 | 0.347 (inactive) | 0.225 | -0.0249 | 0.499 | 1.66 | 0.596 | 1.31 | 1.04 | 1.12
13 | COc1cc2c(cc1OC)CN(C(=O)[C@@H]1[C@H]3C(=O)O[C@H](c4ccccc4)[C@H](c4ccccc4)N3[C@H](c3ccc(O)cc3)[C@@]13C(=O)Nc1ccccc13)CC2 | 0.551 | 0.799 (inactive) | -0.0647 | -0.117 | 0.622 | 1.74 | 0.169 | 0.751 | 0.257 | 1.13
14 | COCCOC(=O)N1C(=O)[C@@]2(c3cc(C#CCNC(N)=O)ccc31)[C@H](C(=O)N1CCN(c3ncccn3)CC1)[C@H]1C(=O)O[C@H](c3ccccc3)[C@H](c3ccccc3)N1[C@@H]2c1ccc(OCCO)cc1 | 0.521 | 0.242 (inactive) | 0.185 | -0.108 | 0.193 | 1.48 | 0.437 | 1.29 | 0.0879 | 1
15 | O=C1C[C@@](C(=O)NCC(F)(F)F)(c2ccc([N+](=O)[O-])cc2)[C@@H](c2ccc(CO)cc2I)N1C1CCCCC1 | 0.365 | 0.004 (inactive) | 0.03 | -0.0394 | 0.437 | 2.22 | -0.0164 | 1.23 | 0.189 | 0.676
16 | CC(C)[Si](C#Cc1ccc(Oc2ccccc2)cc1)(O[Si](C#Cc1ccc(Oc2ccccc2)cc1)(C(C)C)C(C)C)C(C)C | 0.216 | 0.387 (inactive) | -0.0188 | -0.037 | 0.603 | 0.407 | 0.115 | 0.562 | 0.156 | -0.76
17 | C=CC(=C)[C@H]1Oc2ccccc2S(=O)(=O)N2CCC[C@@H]12 | 0 | 0.0556 (inactive) | -0.0588 | -0.156 | -0.293 | -0.284 | -0.0098 | -0.973 | 0.634 | -0.285
18 | CCOC(=O)C[C@H]1[C@H](OC(=O)c2ccc(C(=O)c3ccccc3)cc2)[C@@H](NC(=O)c2ccccc2)c2cc(OCCCO)ccc2N1C(=O)Cc1ccc(OC)cc1 | 0.346 | 0.713 (inactive) | 0.0242 | -0.0624 | 0.0172 | 0.445 | -0.171 | 0.226 | 0.0542 | 0.163
19 | C=CC[C@]1(C(=O)NCc2ccccc2)N=C(c2ccc(OCCCO)cc2)O[C@H]1c1ccccc1N=[N+]=[N-] | 0.897 | 1.39 (inactive) | 0.174 | 0.12 | 0.625 | 2.68 | 0.727 | 1.34 | -0.567 | 1.09
20 | O=C1c2ccccc2[C@](Cc2ccccc2I)(C(=O)NCC(F)(F)F)[C@H](c2ccc(CO)cc2)N1Cc1ccccc1Cl | 0.83 | -0.228 (inactive) | 0.0445 | -0.0811 | 0.596 | 2.04 | 1.42 | 1.29 | -0.466 | 1.09
21 | CN(C)CCCCCCNC(=O)[C@H]1C[C@H]2C(=O)N[C@@H](CCCCN)C(=O)N2[C@H]1c1cccc(OCCO)c1 | 0.733 | 5.67 (inactive) | 1.95 | 0.986 | 0.773 | 4.1 | 0.952 | 1.33 | 1.46 | 1.25
22 | COC(=O)C(CC#Cc1ccc2c(c1)[C@]1(C(=O)N2)[C@H](C(=O)Nc2nc3ccccc3s2)[C@H]2C(=O)O[C@H](c3ccccc3)[C@H](c3ccccc3)N2[C@@H]1c1ccc(O)cc1)C(=O)OC | 0.646 | 0.298 (inactive) | -0.0431 | -0.0846 | 0.378 | 1.96 | 0.301 | 1.3 | 0.673 | 1.04
23 | C=C(/C(=C/C[C@H](OC(C)=O)c1ccc(CO)o1)c1cc(C(=O)OC)ccc1OC)C(C)C | 0.222 | 0.72 (inactive) | -0.0328 | -0.148 | 0.646 | 0.356 | -0.185 | 0.271 | -0.649 | -0.237
24 | COC(=O)C(CC#Cc1ccc2c(c1)[C@]1(C(=O)N2)[C@H](C(=O)Nc2nc3ccccc3s2)[C@H]2C(=O)O[C@H](c3ccccc3)[C@H](c3ccccc3)N2[C@@H]1c1ccccc1OCCO)C(=O)OC | 0.987 | -0.323 (inactive) | 0.116 | -0.0859 | 0.663 | 1.69 | 0.636 | 1.3 | -0.154 | 1.14
25 | Cc1ccc(S[C@]2(C(=O)NCCCN(C)C)CC(=O)N(Cc3cc(C(F)(F)F)cc(C(F)(F)F)c3)[C@@H]2c2ccc(CO)cc2)cc1 | 0.384 | 0.624 (inactive) | -0.149 | -0.106 | 0.874 | 0.616 | 0.357 | -0.427 | -0.869 | -0.949
26 | COCCOC(=O)N1C(=O)[C@@]2(c3cc(C#CCNC(N)=O)ccc31)[C@H](C(=O)Nc1nc3ccccc3s1)[C@H]1C(=O)O[C@H](c3ccccc3)[C@H](c3ccccc3)N1[C@@H]2c1ccc(OCCO)cc1 | -0.28 | -0.335 (inactive) | 0.0952 | 0.0949 | 0.382 | 0.481 | 0.422 | 1.1 | 1.34 | 0.994
27 | COc1cc(COC(C)=O)ccc1OC(C)=O | -0.0355 | -0.254 (inactive) | 0.397 | -0.0304 | -0.171 | 0.279 | -0.184 | 0.624 | 0.558 | 0.733
